Inconclusive results are not listed. Active and inactive are the calls of the source. Unless noted, the call rests on the fitted dose curve; in most records, active means well fitted curve in either direction with a large enough effect (not every such curve was filed as active); inconclusive means small, poorly fitted or top-dose-only effect, or another doubt; inactive means flat fitted curve, though single readings scatter.
How the values were obtained:
[1] = target: Lysosomal acid glucosylceramidase (Homo sapiens) (UniProt P04062); assay: Glucocerebrosidase-p2 (AID 348; in the data active means potency below about 10 µM; further: potency means the concentration at half of the fitted maximal effect); conditions: purified GBA, blue fluorogenic substrate, 40 min
Sequence of Lysosomal acid glucosylceramidase (Homo sapiens) (P04062 whole entry, looked up): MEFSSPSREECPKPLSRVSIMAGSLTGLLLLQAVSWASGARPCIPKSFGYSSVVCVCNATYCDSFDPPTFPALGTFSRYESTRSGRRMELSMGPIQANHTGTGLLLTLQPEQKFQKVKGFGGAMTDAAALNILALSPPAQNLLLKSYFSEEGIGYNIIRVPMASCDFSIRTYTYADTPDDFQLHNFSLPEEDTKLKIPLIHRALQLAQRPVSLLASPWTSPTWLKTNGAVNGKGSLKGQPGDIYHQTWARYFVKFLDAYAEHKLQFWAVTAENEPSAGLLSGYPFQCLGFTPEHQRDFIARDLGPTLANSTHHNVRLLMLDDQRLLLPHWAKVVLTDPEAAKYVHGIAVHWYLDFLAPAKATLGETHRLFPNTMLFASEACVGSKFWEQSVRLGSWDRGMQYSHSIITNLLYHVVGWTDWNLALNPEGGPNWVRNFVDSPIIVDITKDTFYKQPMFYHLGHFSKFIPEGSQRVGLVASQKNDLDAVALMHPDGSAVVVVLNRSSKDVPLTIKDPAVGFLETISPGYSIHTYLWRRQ
In short: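 Normal human glucocerebrosidase (0.2 nM) with blue fluorogenic substrate (80 uM final) in citrate/phosphate pH 5.9 with 10mM sodium taurocholate, 0.01% tween-20; 40 min RT, NaOH/glycine stop; fluorescence Ex 365/Em 440; AC50 from a titration from 0.6 nM upwards.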

[2] = AP1 Signaling Pathway (AID 357); conditions: ME-180 AP-1-bla reporter, EGF-induced, beta-lactamase ratio, 5 h; at 7.69 µM (top of the series) unless noted;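 further: ME-180 reporter cells stimulated with EGF at its EC50 level; on the % scale 0 is the no-effect control and ±100 the full control effect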
In short: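 First, ME-180 AP-1-bla cells were cultured overnight at 37 °C in low-serum Opti-MEM. Next, titrated compounds with EC50 EGF were incubated 5 hours. Finally, CCF4 was added for 2.5 hours and the 460/530 nm ratio recorded.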

[3] = target: Cytochrome P450 1A2 (Homo sapiens) (UniProt P05177); assay: p450-cyp1a2 (AID 410; calls by dose curve; further: potency means the concentration at half of the fitted maximal effect;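 on activity change, negative = inhibition: -100% = full effect of reference inhibitor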); conditions: recombinant CYP1A2, luciferin-ME demethylation, luminescence; series mostly up to 57 µM
Sequence of Cytochrome P450 1A2 (Homo sapiens) (P05177 whole entry, looked up): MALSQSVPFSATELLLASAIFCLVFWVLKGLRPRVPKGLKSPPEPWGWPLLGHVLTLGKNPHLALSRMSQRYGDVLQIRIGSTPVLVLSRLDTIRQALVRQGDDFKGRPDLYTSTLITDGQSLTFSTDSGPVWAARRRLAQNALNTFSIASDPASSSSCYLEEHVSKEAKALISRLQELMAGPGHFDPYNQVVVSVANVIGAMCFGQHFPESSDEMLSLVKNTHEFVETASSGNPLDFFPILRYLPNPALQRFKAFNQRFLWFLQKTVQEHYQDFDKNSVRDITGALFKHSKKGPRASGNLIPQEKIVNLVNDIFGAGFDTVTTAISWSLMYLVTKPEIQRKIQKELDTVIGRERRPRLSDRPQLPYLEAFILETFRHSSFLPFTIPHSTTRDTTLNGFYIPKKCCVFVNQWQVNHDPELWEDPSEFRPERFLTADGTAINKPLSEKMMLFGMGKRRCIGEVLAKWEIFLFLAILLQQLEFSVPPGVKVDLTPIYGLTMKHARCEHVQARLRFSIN
In short: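 Read-out is luminescence from luciferin produced by CYP1A2 demethylation of Luciferin-ME (100uM, at Km). Detection reagent stopped the 60 min NADPH-dependent reaction; signals were normalized to 57 uM furafylline.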

[4] = NFAT Signaling Pathway (AID 444); conditions: Jurkat NFAT-bla M1, carbachol, beta-lactamase ratio, 5 h; at 7.69 µM (top of the series) unless noted;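 further: carbachol stimulus at about its EC50 of 1 µM final; on the % scale 0 is the no-effect control and ±100 the full control effect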
In short: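 Read-out: CCF4 FRET ratio (460 nm/530 nm) after 1 h RT dye loading, used for %activity and AC50 from titration series. Cells: Jurkat NFAT-β-lactamase/M1 line, treated with compound plus 1 uM carbachol for 5 h, 37 °C.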

[5] = Stat Signaling Pathway (AID 446); conditions: ME-180 SIE beta-lactamase reporter, IL-6 stimulated, 5 h; at 7.69 µM (top of the series) unless noted;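 further: ME-180 cervical cancer cells given 40 pM IL-6 alongside compound; SIE-controlled beta-lactamase reporter measured as 460/530 nm FRET emission ratio; on the % scale 0 is the no-effect control and ±100 the full control effect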
In short: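 Overnight-plated ME-180 cells bearing a STAT Inducible Element beta-lactamase reporter; 5 h co-exposure to compound and 40 pM IL-6; values normalized to 300 pM IL-6 and 125 nM JAK inhibitor controls.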

[6] = target: Glucocorticoid receptor (Homo sapiens) (UniProt P04150); assay: GR-EFC Redistribution (AID 451; calls by dose curve; further: potency means the concentration at half of the fitted maximal effect); conditions: CHO-K1 GR-EFC translocation, beta-gal luminescence, 2 h
Sequence of Glucocorticoid receptor (Homo sapiens) (P04150 whole entry, looked up, the tested form may be a part): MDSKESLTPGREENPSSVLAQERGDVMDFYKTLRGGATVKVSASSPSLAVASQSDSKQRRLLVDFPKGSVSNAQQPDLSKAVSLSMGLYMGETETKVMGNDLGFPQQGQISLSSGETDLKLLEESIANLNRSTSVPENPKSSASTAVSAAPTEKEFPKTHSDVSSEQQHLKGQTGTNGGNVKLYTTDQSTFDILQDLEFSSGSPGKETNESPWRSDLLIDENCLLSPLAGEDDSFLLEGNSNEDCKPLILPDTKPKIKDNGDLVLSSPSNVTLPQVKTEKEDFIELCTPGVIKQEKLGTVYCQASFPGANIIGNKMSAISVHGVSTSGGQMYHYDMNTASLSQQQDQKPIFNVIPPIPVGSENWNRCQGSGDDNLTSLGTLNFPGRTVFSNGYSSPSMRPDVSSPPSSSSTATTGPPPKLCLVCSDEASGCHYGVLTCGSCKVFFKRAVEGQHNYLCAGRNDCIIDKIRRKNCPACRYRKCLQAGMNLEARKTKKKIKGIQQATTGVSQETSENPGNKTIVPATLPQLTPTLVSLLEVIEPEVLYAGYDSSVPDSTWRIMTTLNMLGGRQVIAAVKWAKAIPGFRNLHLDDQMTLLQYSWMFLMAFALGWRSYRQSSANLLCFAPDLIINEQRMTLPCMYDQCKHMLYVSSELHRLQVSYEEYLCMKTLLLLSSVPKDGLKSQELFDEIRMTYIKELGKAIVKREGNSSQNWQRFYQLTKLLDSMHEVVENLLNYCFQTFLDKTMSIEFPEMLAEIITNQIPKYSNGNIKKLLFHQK
In short: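 Translocation of GR-ED fusion to nuclear EA restores b-gal, read by luminescence after 1 h room-temperature detection. Engineered CHO-K1 biosensor cells, 1,000/well, exposed 2 h at 37 C to titrations up to 46 uM final.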

[7] = target: 3',5'-cyclic-AMP phosphodiesterase 4B (Homo sapiens) (UniProt Q07343); assay: qHTS Assay for Inhibitors of PDE-IV (AID 607; active means well fitted activation curve with a large enough effect in the main read-out, with a control signal flat, not every such curve was filed as active; further: % of control where 0% means no effect); conditions: HEK293 ACTOne CNG channel cells, membrane potential fluorescence; series mostly up to 22.9 µM
Sequence of 3',5'-cyclic-AMP phosphodiesterase 4B (Homo sapiens) (Q07343 whole entry, looked up): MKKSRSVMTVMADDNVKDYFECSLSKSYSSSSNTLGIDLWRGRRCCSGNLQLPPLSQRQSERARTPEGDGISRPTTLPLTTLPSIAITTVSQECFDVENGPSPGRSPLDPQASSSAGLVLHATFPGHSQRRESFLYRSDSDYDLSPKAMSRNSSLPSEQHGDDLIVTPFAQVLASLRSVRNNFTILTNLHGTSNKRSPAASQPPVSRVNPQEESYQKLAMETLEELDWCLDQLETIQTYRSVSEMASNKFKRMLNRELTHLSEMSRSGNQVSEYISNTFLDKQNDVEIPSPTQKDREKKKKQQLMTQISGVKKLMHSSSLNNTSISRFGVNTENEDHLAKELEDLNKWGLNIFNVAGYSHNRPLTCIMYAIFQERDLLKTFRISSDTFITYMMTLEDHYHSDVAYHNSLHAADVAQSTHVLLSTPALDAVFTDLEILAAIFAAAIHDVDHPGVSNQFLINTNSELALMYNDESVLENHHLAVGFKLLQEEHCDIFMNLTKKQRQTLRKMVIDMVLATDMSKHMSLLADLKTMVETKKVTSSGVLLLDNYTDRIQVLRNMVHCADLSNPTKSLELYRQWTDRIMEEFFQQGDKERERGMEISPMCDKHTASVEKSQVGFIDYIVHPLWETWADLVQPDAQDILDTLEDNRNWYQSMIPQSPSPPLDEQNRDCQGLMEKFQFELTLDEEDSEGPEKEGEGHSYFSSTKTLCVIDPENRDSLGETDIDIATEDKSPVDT
In short: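 Live HEK293 cells with a modified cyclic nucleotide-gated (CNG) channel report intracellular cAMP via membrane-potential dye fluorescence (ex 535/em 590 nm). Endogenous PDE-IV was targeted. Compounds were tested at up to 22.9 uM final; RO 20-1724 100 uM served as control.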

[8] = qHTS Assay for Lipid Storage Modulators (AID 1519; calls by dose curve); conditions: Drosophila S3 cells, BODIPY lipid droplet/cell ratio, laser cytometry, cells loaded with oleic acid; for activity change, negative = inhibition: at 57.5 µM (top of the series)
In short: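 Cells seeded at 5,000 per well were treated with compounds over a concentration series and loaded with oleic acid (400 uM, as added). Lipid droplet fluorescence (488 nm excitation, 500-530 nm channel) was read by laser-scanning cytometry and normalized to 20 uM Triacsin C.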

[9] = Primary qHTS for small molecule stabilizers of the endoplasmic reticulum resident proteome: Secreted ER Calcium Modulated Protein (SERCaMP) assay (AID 1508630; active means well fitted curve in the direction sought with a large enough effect; an effect the other way counts as inactive or inconclusive; further: on the % scale 0 is the no-effect control and ±100 the full control effect); conditions: SH-SY5Y GLuc-SERCaMP (Gaussia luciferase released on ER calcium loss) secretion, thapsigargin, luminescence; series mostly up to 38.4 µM
In short: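 The SH-SY5Y reporter protocol was run at 3 concentrations up to 38.3 uM (primary) or 11 concentrations (follow-up): 16 h compound, 100 nM thapsigargin for 4 h, then extracellular luciferase luminescence.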

[10] = target: Cytochrome P450 3A4 (Homo sapiens) (UniProt P08684); assay: qHTS Assay for Activators of Cytochrome P450 3A4 (AID 885; active means well fitted curve in the direction sought with a large enough effect; an effect the other way counts as inactive or inconclusive; further: nearly all actives have a fitted effect of over 65% in size); conditions: recombinant CYP3A4, Luciferin-PPXE luminescence, 60 min; series mostly up to 57.1 µM
Sequence of Cytochrome P450 3A4 (Homo sapiens) (P08684 whole entry, looked up): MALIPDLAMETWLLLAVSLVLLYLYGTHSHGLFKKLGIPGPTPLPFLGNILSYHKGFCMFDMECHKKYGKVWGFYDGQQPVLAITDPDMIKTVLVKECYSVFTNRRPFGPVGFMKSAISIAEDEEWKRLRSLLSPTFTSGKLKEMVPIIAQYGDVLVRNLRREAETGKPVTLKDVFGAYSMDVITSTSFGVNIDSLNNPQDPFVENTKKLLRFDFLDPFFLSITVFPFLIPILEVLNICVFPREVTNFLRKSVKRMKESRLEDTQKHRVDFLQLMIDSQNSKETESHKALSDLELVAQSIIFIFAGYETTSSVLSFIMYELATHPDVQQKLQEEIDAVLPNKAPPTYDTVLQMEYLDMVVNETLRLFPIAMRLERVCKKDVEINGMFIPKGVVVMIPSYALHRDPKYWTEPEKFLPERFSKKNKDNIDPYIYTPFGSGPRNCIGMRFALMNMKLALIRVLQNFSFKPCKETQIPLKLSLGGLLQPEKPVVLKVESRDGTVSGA
In short: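 Using 20nM recombinant human CYP3A4 in potassium phosphate (200mM), substrate Luciferin-PPXE at 25uM, luminescent luciferin detection followed a 60-min RT NADPH reaction; data scaled to 57 uM ketoconazole.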

[11] = target: Cytochrome P450 2C19 (Homo sapiens) (UniProt P33261); assay: qHTS Assay for Inhibitors and Substrates of Cytochrome P450 2C19 (AID 899; active means well fitted curve in the direction sought with a large enough effect; an effect the other way counts as inactive or inconclusive; further: potency means the concentration at half of the fitted maximal effect; nearly all actives have a fitted effect of over 60% in size); conditions: recombinant CYP2C19, luciferin-H EGE luminescence; series mostly up to 57.1 µM
Sequence of Cytochrome P450 2C19 (Homo sapiens) (P33261 whole entry, looked up): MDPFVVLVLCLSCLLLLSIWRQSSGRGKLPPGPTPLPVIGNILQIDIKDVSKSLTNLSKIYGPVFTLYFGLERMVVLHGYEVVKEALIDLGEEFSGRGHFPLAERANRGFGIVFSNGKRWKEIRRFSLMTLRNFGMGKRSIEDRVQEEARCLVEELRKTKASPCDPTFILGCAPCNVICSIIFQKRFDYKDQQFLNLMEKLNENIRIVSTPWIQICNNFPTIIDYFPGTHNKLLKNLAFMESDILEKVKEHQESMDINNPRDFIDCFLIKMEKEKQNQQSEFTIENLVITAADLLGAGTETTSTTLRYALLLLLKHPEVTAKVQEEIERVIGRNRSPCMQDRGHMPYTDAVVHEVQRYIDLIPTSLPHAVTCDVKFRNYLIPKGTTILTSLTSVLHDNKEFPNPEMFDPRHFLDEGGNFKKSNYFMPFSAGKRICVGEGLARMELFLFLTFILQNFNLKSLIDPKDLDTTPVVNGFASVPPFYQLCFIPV
In short: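 5nM enzyme + 10uM Luciferin-H EGE (=KM), 50mM KPO4; cpd pin-transferred, 10 min 37C; NADPH regen, 60 min 37C; stopped w/ luciferin detection reagent, 20 min; luminescence. Normalized to 57uM ketoconazole (AC100).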

[12] = target: Glucocorticoid receptor (Homo sapiens) (UniProt P04150); assay: GR-GFP Redistribution (AID 450;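 active means compounds whose dose series gives a full or clear partial fitted curve of increased nuclear translocation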; further: potency means the concentration at half of the fitted maximal effect); conditions: U2OS GR-GFP nuclear translocation, laser cytometry, 2 h
[13] = target: Mitogen-activated protein kinase 10 (Mus musculus) (UniProt Q61831); assay: JNK3 AlphaScreen Assay (AID 530); conditions: JNK3 lysate, c-Jun phosphorylation; series mostly up to 57.1 µM
In short: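 Kinase buffer: 20 mM Tris-HCl pH 7.6, 10 mM MgCl2, 1 mM DTT, 0.1 mM Na3VO4, 0.01% Tween-20; ATP 10 uM. Substrate biotin-GST-cJun(1-79), enzyme from activated HepG2 lysates. Detection by Ser73 phospho-antibody AlphaScreen.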

[14] = target: Cytochrome P450 3A4 (Homo sapiens) (UniProt P08684); assay: qHTS Assay for Inhibitors and Substrates of Cytochrome P450 3A4 (AID 884; active means well fitted curve in the direction sought with a large enough effect; an effect the other way counts as inactive or inconclusive; further: potency means the concentration at half of the fitted maximal effect; nearly all actives have a fitted effect of over 50% in size); conditions: recombinant CYP3A4, Luciferin-PPXE luminescence; series mostly up to 57.1 µM
In short: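 Luminescent readout of luciferin produced by CYP3A4 (20 nM) dealkylation of Luciferin-PPXE, 25 uM (its KM). NADPH-driven reaction ran 60 min at RT after 10 min compound preincubation; data scaled to 57 uM ketoconazole as 100% inhibition.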

[15] = Confirmation and Secondary Assay for Modulators of Hemoglobin Beta Chain Splicing at IVS2 654 locus (AID 910; active means well fitted curve in the direction sought with a large enough effect; an effect the other way counts as inactive or inconclusive;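 further: HeLa cells stably carrying EGFP split by mutant beta-globin IVS2-654 intron; per-well total GFP intensity by laser scanning cytometry after 2-day treatment; % of control where 0% means no effect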); conditions: HeLa EGFP-654 splicing reporter, GFP fluorescence, 48 h; series mostly up to 38.3 µM
In short: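 Readout: per-well total peak green fluorescence (488 nm ex, 500–520 nm em) from objects 5–250 µm, reflecting correct splicing of an EGFP-654 reporter. Compounds were applied for 2 days at 37 °C to overnight-plated HeLa EGFP-654 cells; controls were DMSO and 500 nM IVS2-654 PNA.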

[16] = Confirmation and Secondary Assay for Modulators of Hemoglobin Beta Chain Splicing at IVS2 705 locus (AID 930; active means well fitted curve in the direction sought with a large enough effect; an effect the other way counts as inactive or inconclusive;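 further: HeLa cells stably expressing the EGFP-705 splicing reporter; GFP fluorescence per well restored by corrected splicing of the IVS2-705 intron in EGFP; % of control where 0% means no effect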); conditions: HeLa EGFP-705 splicing reporter, GFP fluorescence, 48 h; series mostly up to 38.3 µM
In short: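 HeLa EGFP-705 reporter; 500 cells/well, o/n 37C 5% CO2; cpd 2 d; 488 ex/500-520 em laser scan; total peak GFP intensity/well. Ref: 500 nM […] antisense PNA.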

[17] = target: Ubiquitin carboxyl-terminal hydrolase 1 (Homo sapiens) (UniProt O94782); assay: Inhibitors of USP1/UAF1: Pilot qHTS (AID 504865; active means well fitted curve in the direction sought with a large enough effect; an effect the other way counts as inactive or inconclusive;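 further: rhodamine fluorescence freed from ubiquitin-rhodamine substrate followed over time; top concentration of the series differs between compounds; on the % scale 0 is the no-effect control and ±100 the full control effect; nearly all actives have a fitted effect of over 35% in size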); conditions: purified USP1/UAF1, Ub-rhodamine cleavage fluorescence; series mostly up to 54.9 µM
Sequence of Ubiquitin carboxyl-terminal hydrolase 1 (Homo sapiens) (O94782 whole entry, looked up): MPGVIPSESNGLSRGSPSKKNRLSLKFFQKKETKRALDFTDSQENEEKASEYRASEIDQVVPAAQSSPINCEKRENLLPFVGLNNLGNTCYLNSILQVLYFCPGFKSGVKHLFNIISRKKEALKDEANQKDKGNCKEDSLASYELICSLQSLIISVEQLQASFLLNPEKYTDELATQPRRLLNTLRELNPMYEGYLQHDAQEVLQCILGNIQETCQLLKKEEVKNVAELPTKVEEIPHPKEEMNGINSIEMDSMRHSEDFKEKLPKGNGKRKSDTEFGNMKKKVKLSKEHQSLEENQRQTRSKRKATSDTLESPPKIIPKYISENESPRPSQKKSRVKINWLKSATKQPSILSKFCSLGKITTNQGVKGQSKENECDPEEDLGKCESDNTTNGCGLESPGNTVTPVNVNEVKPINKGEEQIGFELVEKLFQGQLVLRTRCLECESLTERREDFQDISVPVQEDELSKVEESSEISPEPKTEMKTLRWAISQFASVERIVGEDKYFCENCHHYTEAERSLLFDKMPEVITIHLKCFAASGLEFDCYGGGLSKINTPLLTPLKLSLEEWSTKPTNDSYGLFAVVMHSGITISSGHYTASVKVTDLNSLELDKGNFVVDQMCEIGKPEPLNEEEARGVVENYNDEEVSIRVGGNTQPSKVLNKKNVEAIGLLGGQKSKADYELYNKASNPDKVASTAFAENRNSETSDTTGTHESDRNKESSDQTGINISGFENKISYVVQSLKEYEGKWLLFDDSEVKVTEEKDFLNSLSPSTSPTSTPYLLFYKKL
In short: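 Kinetic fluorescence assay: 1nM USP1/UAF1, 15 min compound preincubation, then 150nM Ub-Rho; 480/540 nm.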

[18] = target: Cytochrome P450 2C9 (Homo sapiens) (UniProt P11712); assay: qHTS Assay for Inhibitors and Substrates of Cytochrome P450 2C9 (AID 883; active means well fitted curve in the direction sought with a large enough effect; an effect the other way counts as inactive or inconclusive; further: on the % scale 0 is the no-effect control and ±100 the full control effect; nearly all actives have a fitted effect of over 60% in size); conditions: recombinant CYP2C9, luciferin-H luminescence, 60 min; series mostly up to 57.1 µM
Sequence of Cytochrome P450 2C9 (Homo sapiens) (P11712 whole entry, looked up): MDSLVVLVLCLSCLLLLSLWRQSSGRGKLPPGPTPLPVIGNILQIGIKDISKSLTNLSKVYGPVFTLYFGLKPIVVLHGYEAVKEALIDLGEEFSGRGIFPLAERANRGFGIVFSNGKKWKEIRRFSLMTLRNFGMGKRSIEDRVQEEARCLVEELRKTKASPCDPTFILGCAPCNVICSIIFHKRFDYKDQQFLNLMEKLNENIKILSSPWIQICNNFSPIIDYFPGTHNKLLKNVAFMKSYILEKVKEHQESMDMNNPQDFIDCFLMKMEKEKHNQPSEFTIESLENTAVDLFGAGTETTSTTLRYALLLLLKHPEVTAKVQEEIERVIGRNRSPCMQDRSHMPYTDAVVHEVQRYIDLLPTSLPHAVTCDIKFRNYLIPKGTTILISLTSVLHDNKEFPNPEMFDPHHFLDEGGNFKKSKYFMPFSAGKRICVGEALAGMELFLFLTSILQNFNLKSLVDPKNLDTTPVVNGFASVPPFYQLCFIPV
In short: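 Inhibition of CYP2C9 is scored as loss of luminescence, with 57uM sulphaphenazole defining 100% inhibition. Substrate Luciferin-H is used at 100uM, equal to its KM; enzyme at 10nM in 25mM KPO4, 60 min at 37C with NADPH regeneration.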

[19] = qHTS Assay for Identification of Small Molecule Agonists for Hypoxia Response Element Signaling Pathway (AID 914; active means well fitted activation curve with a large enough effect in the signal ratio, with a control signal flat, not every such curve was filed as active; the % refers to the signal ratio; further: % of control where 0% means no effect); conditions: ME-180 (cervical carcinoma) HRE-bla reporter, beta-lactamase ratio, CoCl2, 17 h; activation: stronger effect = higher value
In short: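 Read-out: CCF4 FRET ratio of 460nm to 530nm emission (excitation 405nm) after 2.5 hours at room temperature, taken from HRE-bla ME-180 cells that had been exposed to compound and EC50 CoCl2 for 17 hours.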

[20] = measured here: cell count channel max response
[21] = measured here: lipid channel max response

O=C(Nc1cccc(F)c1)N1CC2(CCN(S(=O)(=O)c3ccccc3)CC2)C1
inactive: Potency [1] > 11.4 µM | activity change, negative = inhibition [2] -8.31% | Potency [3] | activity change, negative = inhibition [4] 22.6% | activity, negative = inhibition [5] -14.1% | Potency [6] > 46 µM | Potency [7] | activity change, negative = inhibition [8] -4.83% | Potency [9]
-11.8%: max response [8, 21]
-8.16%: max response [8, 20]

O=C(Oc1ccccc1)N1CCC[C@@]2(CCN(c3ncccn3)C2)C1
active: Potency [3] 12.6 µM | Potency [11] 2.51 µM
inactive: Potency [1] > 11.4 µM | activity change, negative = inhibition [2] 2.93% | activity change, negative = inhibition [4] -0.482% | activity, negative = inhibition [5] 9% | Potency [6] > 46 µM | Potency [7] | Potency [10] | activity change, negative = inhibition [8] 4.5% | Potency [9]
8.9%: max response [8, 20]
17.1%: max response [8, 21]

c1ccc(-c2cccc(N3CC[C@@]4(CCCNC4)C3)c2)cc1
-28.1%: max response [8, 20]
inactive: Potency [1] > 11.4 µM | activity change, negative = inhibition [2] 1.23% | activity change, negative = inhibition [4] 6.24% | activity, negative = inhibition [5] -6.03% | Potency [6] > 46 µM | Potency [7] | Potency [10] | activity change, negative = inhibition [8] 1.77% | Potency [9]
active: Potency [3] 12.6 µM
-22.7%: max response [8, 21]

Cc1ccccc1-c1cncnc1Nc1ccc(F)cc1
active: Potency [3] 10 µM | Potency [14] 0.199 µM
2.59%: max response [8, 21]
-4.87%: max response [8, 20]
inactive: Potency [1] > 11.4 µM | activity change, negative = inhibition [2] 15.1% | activity, negative = inhibition [5] 32.1% | Potency [12] > 46 µM | Potency [6] > 46 µM | outcome [13] | Potency [10] | outcome [15] | outcome [16] | activity change, negative = inhibition [8] 6.79% | Potency [17] | Potency [9]

CS(=O)(=O)N1CCC2(CCCN(C(=O)Nc3cccc(C#N)c3)C2)CC1
14.7%: max response [8, 20]
inactive: Potency [1] > 11.4 µM | activity change, negative = inhibition [2] 2.54% | Potency [3] | activity, negative = inhibition [5] 1.15% | Potency [6] > 46 µM | outcome [13] | Potency [7] | Potency [10] | activity change, negative = inhibition [8] 6.12% | Potency [9]
21%: max response [8, 21]

COc1ccc(NC(=O)N2CCCC3(CCN(C(=O)c4cnccn4)CC3)C2)cc1
1.78%: max response [8, 20]
inactive: Potency [1] > 11.4 µM | activity change, negative = inhibition [2] -0.971% | Potency [3] | activity, negative = inhibition [5] -7.92% | Potency [6] > 46 µM | outcome [13] | Potency [7] | Potency [10] | activity change, negative = inhibition [8] 4.77% | Potency [9]
8.5%: max response [8, 21]

CN(C)C(=O)c1ccc(-c2ccc3ncnc(N4CCC(C(=O)O)CC4)c3c2)cc1
20.3%: max response [8, 20]
23.2%: max response [8, 21]
inactive: Potency [1] > 11.4 µM | activity change, negative = inhibition [2] 0.539% | activity, negative = inhibition [5] -4.54% | Potency [12] > 46 µM | Potency [6] > 46 µM | outcome [13] | Potency [7] | activity change, negative = inhibition [18] 37.2% [at 2.29 µM] | activation [19] -0.026% | activity change, negative = inhibition [8] 3.56% | Potency [17] | Potency [9]
